Screening data from PubChem.
MARV entry inh: Marburg virus entry inhibition | Marburg virus pseudotyped entry inhibition, cell reporter | Potency, µM (doses to about 37.8 µM), usual class: inhibitors | 1.8% of 300,000 active | AID 540276; calls by dose curve; tested in HEK293 cells
AMA1 RON2 block: inhibitors of Plasmodium falciparum AMA1-RON2 interaction; AID 720542; 0.2% of 360,000 active; Potency, µM (top dose mostly 58.2 µM), most hits filed as inhibitors; AlphaScreen AMA1-biotinylated RON2 peptide binding; active = well fitted inhibition curve with a large enough effect; inconclusive = small, poorly fitted or top-dose-only effect; inactive = no such curve, though single readings can be large or run the other way; also: nearly all actives have a fitted effect of over 45% in size
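AMA1 (3D7) with his tag at 25 nM final met compounds first, then biotinylated RON2 peptide at 25 nM; detection used donor plus acceptor beads, 10 µg/mL apiece, read by AlphaScreen after 30 min at room temperature.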
Lassa entry inh: Lassa virus entry inhibition | Lassa virus pseudotype entry inhibition, cell reporter | Potency, µM (series often up to 37.9 µM), hits mostly inhibitors | 1.2% of 300,000 active | AID 540256; calls by dose curve; tested in HEK293 cells; also: nearly all actives have a fitted effect of over 50% in size
CHX counter: affects cycloheximide protein synthesis inhibition readout, counter-screen. cell reporter, cycloheximide protein synthesis inhibition counterscreen. max response, %. 12% of 300,000 active; in the data active = max response mostly above about 13%, no sharp cut-off; inactive = mostly below about 14%; also: read at 38.3 µM for the half of the compounds with a filed dose
Shiga inhibitor: inhibitors of Shiga toxin in Vero cells. inhibition, % at 38.7 µM. AID 2315. 9.2% of 290,000 active. Vero cells, Shiga toxin protein synthesis inhibition reporter; in the data active = inhibition mostly above about 28%, no sharp cut-off; inactive = mostly below about 43%
Each line names hits and unclear results; the compound was inactive in the other large screens; ! = not active in a repeat. Many of the other results were omitted from the sample, so hits are more common in it than they were.

Cc1nc([N+](=O)[O-])c(Br)n1CC(=O)c1ccc2ccccc2c1	MARV entry inh 18µM, Lassa entry inh inconclusive
O=C(Nc1c(Cl)ccc2nsnc12)c1ccc(Br)o1	none (no result: MARV entry inh, Lassa entry inh, CHX counter, Shiga inhibitor)
COc1ccc(N2C(=O)N3[C@H](c4ccc(Cl)cc4)[C@@H]4C(=O)N(C5CCCCC5)C(=O)[C@@H]4[C@]3(Cc3ccc(Cl)cc3)C2=O)cc1	CHX counter 12, Shiga inhibitor 64 (no result: MARV entry inh, Lassa entry inh)
CCN(c1cccc(C(F)(F)F)c1)S(=O)(=O)c1ccc2c(c1)CCN2C(C)=O	MARV entry inh inconclusive, AMA1 RON2 block inconclusive, Lassa entry inh 18µM
COc1cc(NC(=O)c2ccccn2)cc(OC)c1OC	Lassa entry inh inconclusive
S=C(NCC1CCCO1)Nc1ccc(Cl)cc1 (centres undefined)	MARV entry inh inconclusive, CHX counter 16
Cc1ccc(C(O)c2ncc(-c3cccc(C(F)(F)F)c3)[nH]2)cc1F (centres undefined)	none (no result: MARV entry inh, Lassa entry inh, CHX counter, Shiga inhibitor)
Cc1cccc(N2CCN(C(=O)CNC(=O)Cc3ccccc3)CC2)c1C	none (no result: MARV entry inh, Lassa entry inh, CHX counter, Shiga inhibitor)
Nc1ccc(C(=O)OCc2nc3cc4ccccc4cc3[nH]2)cc1	MARV entry inh 1.6µM, Lassa entry inh 2.6µM, Shiga inhibitor 48
COc1ccc(/C=N/NC(=O)c2nn(C)cc2Br)cc1CSCc1ccco1	CHX counter 31, Shiga inhibitor 38
O=C1OC(CO)CN1Cc1ccccc1 (centres undefined)	none
CCN1CCOC(=O)C1CC(=O)Nc1cc(C)ccc1OC (centres undefined)	none (no result: AMA1 RON2 block, CHX counter, Shiga inhibitor)
CC(=O)Nc1ccc(C(=O)N2CCCCC2c2cc(C(=O)NC(C)C)no2)cc1 (centres undefined)	none (no result: MARV entry inh, Lassa entry inh, CHX counter, Shiga inhibitor)
COCC(C)N=C1NN=C(c2ccc(NC(C)=O)cc2)CS1 (centres undefined)	CHX counter 22
CCSc1nnc(-c2ccc(S(=O)(=O)N3CCOCC3)cc2)n1C	none
Cc1ccc(S(=O)(=O)N2CCC(C(=O)Nc3nnc(-c4ccco4)s3)CC2)cc1	none
O=C(COc1ccccc1Cl)Nc1ccccc1C(=O)Nc1cccc(C(=O)O)c1	CHX counter 40 (no result: MARV entry inh, Lassa entry inh)
COC(=O)c1sc(NC(=O)/C=C/c2ccccc2Cl)nc1C	MARV entry inh inconclusive
Cc1cc(NC(=O)C2CC(=O)N(c3ccccc3)C2)no1 (centres undefined)	MARV entry inh inconclusive, Lassa entry inh inconclusive
CCc1nn2cc(-c3ccccc3)nc2s1	MARV entry inh 18.3µM, AMA1 RON2 block inconclusive, Lassa entry inh 8.2µM
CCOc1ccccc1NC(=O)c1ccccc1-c1ccccc1	MARV entry inh inconclusive
c1ccc(CSc2nnc(NC3=NCCCCC3)s2)cc1	CHX counter 44, Shiga inhibitor 102
O=C(NCc1ccco1)c1ccc2nc3sc4c(c3c(=O)n2c1)CCCC4	CHX counter 60, Shiga inhibitor 99 (no result: AMA1 RON2 block, Lassa entry inh)
Cc1cccc(-n2c(=O)c3c(c4cc(C)ccc4n3C)n(CC(=O)Nc3ccc(C)cc3C)c2=O)c1	none (no result: MARV entry inh, AMA1 RON2 block, CHX counter, Shiga inhibitor)
Cc1ccc(SCc2nn(C)c(Cl)c2C=O)cc1	CHX counter 42, Shiga inhibitor 57
COc1ccc(NS(=O)(=O)c2ccc(N/N=C(\C)c3ccncc3)c([N+](=O)[O-])c2)cc1	MARV entry inh 6.3µM, Lassa entry inh 12µM
Cc1ncsc1C(=O)N1N=C2/C(=C/c3ccccc3)CCCC2C1c1ccccc1 (centres undefined)	MARV entry inh 11µM, Lassa entry inh inconclusive
O=C(CNCc1ccc(F)cc1)Nc1ccc(C(=O)N2CCCCC2)cc1	none
O=C(NNC(=O)c1ccccc1F)c1ccc(NS(=O)(=O)c2ccc(F)cc2)cc1	none (no result: CHX counter, Shiga inhibitor)
O=C(NCC(=O)N(c1cccnc1)C(C(=O)NC1CCCCC1)c1ccccc1F)c1ccco1 (centres undefined)	none
COc1cccc(C(=O)Nc2ccc(NC(=O)c3ccco3)c(Cl)c2)c1	CHX counter 30, Shiga inhibitor 64
CC(=O)c1ccc(OCc2cc(C(=O)NCCn3nc(C)cc3C)no2)cc1	CHX counter 81, Shiga inhibitor 63
COc1cc(C2CC(c3cccs3)=NN2C(=O)CCl)ccc1OC(F)F (centres undefined)	MARV entry inh inconclusive, Lassa entry inh inconclusive, Shiga inhibitor 62.9
O=C(Nc1ccncc1)c1ccc(Cl)c(S(=O)(=O)N2CCCC2)c1	MARV entry inh inconclusive (no result: CHX counter, Shiga inhibitor)
O=C(COC(=O)c1ccccc1Cl)Nc1nccs1	CHX counter 11.1
CCN(CC)S(=O)(=O)c1ccc(/C=C/C(=O)Nc2ccc(F)c(F)c2F)cc1	MARV entry inh inconclusive, Lassa entry inh inconclusive, CHX counter 36, Shiga inhibitor 38
Cc1cccc(Cn2cccc(C(=O)Nc3nc4ccccc4s3)c2=O)c1	none (no result: MARV entry inh, AMA1 RON2 block, CHX counter, Shiga inhibitor)
COc1ccc(-c2csc(NC(=O)c3ccccc3NS(=O)(=O)c3ccc(C)cc3)n2)cc1	MARV entry inh 13µM, Lassa entry inh inconclusive
COC(=O)c1sc(NC(=S)NC(=O)c2cc(OC)c(OC)c(OC)c2)nc1C	none (no result: MARV entry inh, Lassa entry inh)
Cc1ccc(NC(=O)Cn2c(=O)n(Cc3ccccc3)c(=O)c3sc4ccccc4c32)cc1	none (no result: AMA1 RON2 block, CHX counter, Shiga inhibitor)
Cc1cc(Cl)ccc1Oc1nccc(N(C)C)c1C#N	MARV entry inh inconclusive, Lassa entry inh inconclusive, CHX counter 13.9
C=CCn1c(=S)[nH]c2ccc(Br)cc2c1=O	none
COc1ccccc1N1CCN(c2ccc(=O)n(CC(=O)NCc3ccc(F)cc3)n2)CC1	none (no result: MARV entry inh, AMA1 RON2 block, CHX counter, Shiga inhibitor)
C/C(=N\NC(N)=O)c1ccccc1Cl	MARV entry inh inconclusive, Lassa entry inh inconclusive
CC(=O)c1ccc(NC(=O)c2noc3c2CCCCC3)cc1	CHX counter 39.9, Shiga inhibitor 44.1 (no result: Lassa entry inh)
CCOC(=O)C1C(=O)C=C(c2cccc(NS(C)(=O)=O)c2)CC1c1ccco1 (centres undefined)	none
O=C1CN(c2nc3nonc3nc2N2CCCCC2)CCN1	none
CCOC(=O)c1c(C)oc2c1c1c(c3ccccc32)OCN(Cc2ccccn2)C1	Lassa entry inh inconclusive, CHX counter 35, Shiga inhibitor 89
Cc1ccccc1Cn1nnc(-c2ccc3c(c2)OCO3)n1	CHX counter 49, Shiga inhibitor 54
COc1cc(C(=O)NC(=S)Nc2ccc(Cc3ccncc3)cc2)cc(OC)c1OC	none (no result: MARV entry inh, Lassa entry inh)
CC(C)(C)c1ccc(C(O)c2ncc(-c3cccc(F)c3)[nH]2)cc1 (centres undefined)	none (no result: MARV entry inh, Lassa entry inh, CHX counter, Shiga inhibitor)
CC(C)CC(=O)Nc1nnc(-c2ccco2)s1	Lassa entry inh inconclusive, CHX counter 29.2
O=C(Nc1ccc(N2CCN(Cc3ccccc3)CC2)cc1)c1cccnc1	none
O=C(Nc1ccccc1F)C1CC1c1ccccc1 (centres undefined)	Shiga inhibitor 41.0
O=C(CSc1ccccn1)Nc1ccc(F)c([N+](=O)[O-])c1	none
CC(C)c1ccc(N=C2NN=C(c3cccs3)CS2)cc1	MARV entry inh inconclusive, Lassa entry inh inconclusive, CHX counter 41, Shiga inhibitor 87
O=C1CCC(=O)N1CCCCCc1nc(-c2ccccc2)no1	CHX counter 41
Cc1cccc(NC(=O)C2COc3ccccc3O2)c1 (centres undefined)	CHX counter 43, Shiga inhibitor 72 (no result: MARV entry inh, Lassa entry inh)
